PfM18AAP inh: PfM18AAP enzyme inhibition; recombinant PfM18AAP, H-Glu-NHMec fluorogenic cleavage; inhibition, % at 7.35 µM; hit rate 1.2% among 290,000; AID 1822;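 active = inhibition above the campaign mean inhibition over all tested compounds plus 3 SD, cut at about 28% in these data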;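 note: 0% = plate median of test compound wells and 100% = 2 mM ZnCl2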
HIF act: HIF pathway transcriptional activation; AID 1910; activation, % at 7.5 µM (by protocol); U2OS HRE-luciferase reporter, luminescence; normalized: DMSO 0%, desferrioxamine 100%; hit rate 0.32% among 300,000;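 active = mean activation of at least 10% of the iron chelator positive control signal, with at least half of replicates also reaching 10%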
ALR H2O2 inh: blocks human ALR sulfhydryl oxidase activity; hit rate 3.8% among 290,000; inhibition, % (concentration not given with the values); purified ALR, DTT oxidation, H2O2 HRP-luminol luminescence; AID 485317;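 active = mean replicate inhibition above about 79%, with every replicate also reaching it, limit read from the data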
Target sequence (P55789 whole entry, looked up): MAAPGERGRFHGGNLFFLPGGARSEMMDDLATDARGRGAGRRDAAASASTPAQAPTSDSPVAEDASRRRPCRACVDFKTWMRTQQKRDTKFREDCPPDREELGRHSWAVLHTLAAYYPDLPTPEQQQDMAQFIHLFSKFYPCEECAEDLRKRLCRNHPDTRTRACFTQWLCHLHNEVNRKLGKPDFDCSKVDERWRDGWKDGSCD
Mot1-301 SUMO: inhibitors of SUMOylation pathway: yeast Mot1-301 growth rescue; growth rescue, % at 18.8 µM; S. cerevisiae Mot1-301 growth rescue, ATP luminescence, 38.5C; percent above DMSO median, 100 means doubled; hit rate 1% among 320,000;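 active = every valid replicate shows activation above 250% relative to neutral control wells; inactive = the rest, any valid replicate at or below 250%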;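 note: OY570 slx delta 5 strain wells were the positive control but not used for scaling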
* hit, by the source's call; u = inconclusive; x = no result given. Only some compounds are listed: those with a hit (about 5.3% of all), similar ones and a draw of the others.

SMILES | PfM18AAP inh | HIF act | ALR H2O2 inh | Mot1-301 SUMO
CCOC(=O)c1cnc2cc(F)c(F)cc2c1N1CCN(C)CC1 | -14 | -1 | -15 | -11
O=C(NC(Cc1ccccc1)C(=O)O)/C(=C\c1ccc([N+](=O)[O-])cc1)NC(=O)c1ccco1 (centres undefined) | 7 | 0 | -3 | 113
COc1ccc(Nc2nc(N)nc(CN3CCN(c4ccc(F)cc4)CC3)n2)cc1 | 0 | 0 | 99* | 10
Cc1ccc(NC(=O)COC(=O)c2ccc3c(c2)OCO3)c(C)c1 | -1 | 0 | x | -19
COc1ccc(NC(=O)CSc2nc3c(sc4ccccc43)c(=O)n2CCCN2CCCC2)cc1 | 3 | 1 | 99* | -2
CC(C)c1c(C(=O)N/N=C/c2ccc3c(c2)OCO3)nnn1-c1nonc1N | 3 | 0 | -3 | 9
Cc1noc(C)c1C(=O)Nc1ccc(F)cc1 | 2 | 0 | -4 | 5
O=C(/C=C/c1ccc(Cl)cc1)c1cccnc1 | 15 | x | -7 | 174
CCOC(=O)CNC(=O)CSc1nnc(Cn2cnc3ccccc32)n1C | -2 | 12* | -3 | 122
COCCn1c(N2CCN(c3ccc(OC)cc3)CC2)nc2c1c(=O)n(C)c(=O)n2C | 3 | 0 | 42 | -5
CS/C(N)=N/N=C/c1cc(C)ccc1O | 26 | 3 | -12 | x
CCCC1CCC(c2nc(-c3cccnc3)no2)CC1 (centres undefined) | -10 | 1 | 1 | 24
Cn1cnnc1SCC(=O)Nc1ccc(Oc2ccccc2)cc1 | -7 | 1 | 1 | -2
CC(=O)N1CCN(c2ccc(NCc3ccc(-c4cccc(Cl)c4)o3)cc2)CC1 | x | x | 85* | 43
Fc1cccc(F)c1CSc1nc2ccccc2[nH]1 | 4 | 1 | 66 | -8
O=C(CSc1ccccc1)NCCc1ccccc1 | -3 | 2 | -14 | -12
CCCS(=O)(=O)N1CCCC(C(=O)NCCCN(C)c2ccccc2)C1 (centres undefined) | 1 | 0 | 82* | -6
Oc1cccc(O)c1O | x | x | 83* | 422
Cc1nc(N)c(C#N)c(-c2ccc3c(c2)OCO3)c1C | -1 | -3 | -6 | 5
Cc1ccc(C(=O)C2CCN(CC(=O)Nc3ccc(N(C)C)cc3)CC2)cc1 | 4 | 0 | 98* | 7
O=C(c1ncc[nH]1)c1ccco1 | 9 | 0 | 2 | -12
O=C(Nc1nnc(S(=O)(=O)N2CCCCC2)s1)c1ccccc1Br | 8 | 0 | 15 | 0
S=c1[nH]nc(-c2ccc3ccccc3n2)o1 | -30 | 0 | 91* | -14
CCn1c(SCC(=O)c2ccccc2)nc2sc3c(c2c1=O)CCN(C)C3 | 5 | 1 | 99* | -13
Cc1ccc(C(=O)N/C(=C/c2ccc(N(C)C)cc2)C(=O)NCC2CCCO2)cc1 (centres undefined) | 14 | 0 | 87* | -5
SMILES | PfM18AAP inh | HIF act | ALR H2O2 inh | Mot1-301 SUMO
CC1CCc2sc(NC(=O)c3ccc(N4C(=O)CCC4=O)cc3)c(C(N)=O)c2C1 (centres undefined) | 5 | 0 | -2 | -3
Oc1ccc(/C=N/Nc2ccccc2)cc1 | 18 | 0 | 59 | 13
CC1Cc2ccccc2N1Cc1cccc(S(=O)(=O)N(C)C)c1 (centres undefined) | 14 | 0 | 99* | 6
CC(=O)c1cc(C#N)c(Oc2ccc(Cl)cc2Cl)nc1C | -14 | 0 | -1 | -5
COc1cc(C(=O)NCC(c2ccco2)N2CCc3ccccc32)cc(OC)c1OC (centres undefined) | x | -12 | 93* | -24
Cc1ccc(NC(=S)NC(=O)c2c(-c3ccccc3Cl)noc2C)cc1 | 12 | 0 | x | -1
CC(C)Sc1nc2[nH]ncc2c(=O)[nH]1 | 8 | 0 | -7 | -8
N#C/C(=N\Nc1ccc(Br)cc1)C(=N)N1CCOCC1 | 6 | 3 | 98* | x
C=CCOc1ccc(C(=O)Nc2ccccc2C(=O)NCc2cccnc2)cc1 | 2 | 0 | 1 | 9
O=C(NCCCN1CCCC1)c1ccc2c(Cl)c3c(nc2c1)CCCC3 | 0 | 2 | 94* | -1
Cc1[nH]c2ccccc2c1/C=N/NC(=O)c1ccccc1 | -1 | 1 | 24 | -7
COc1ccc(S(=O)(=O)N2CCCCC2)cc1NC(=O)c1ccc(CS(C)(=O)=O)cc1 | x | x | x | 300
COc1ccc(NC2CCCN(C(=O)c3ccc(CSC)o3)C2)cc1OC (centres undefined) | 18 | 0 | 99* | 40
COC(=O)c1c(NS(C)(=O)=O)sc2c1CCCC2 | 12 | -14 | 65 | -8
CC1(C)CC(=O)C2=C(C1)Nc1ccccc1NC2c1cccs1 (centres undefined) | 6 | 0 | 99* | x
CCCCc1c(C)nc(N)[nH]c1=O | -5 | 20* | x | -33
CCn1cnc2cc(NCc3ccc(N(C)C)cc3)ccc21 | 13 | 1 | 98* | -18
CSCC[C@H](NS(=O)(=O)c1ccc(C)cc1)C(=O)N1CCC(C(=O)N[C@@H](Cc2ccc(O)cc2)C(=O)O)CC1 | -14 | 0 | x | -9
Oc1ccc(Nc2nc(-c3ccccc3)nc3ccccc23)cc1 | -24 | 0 | 98* | -7
c1ccc2c(c1)OCCc1c-2[nH]c2ccccc12 | 2 | 0 | 96* | 34
N#Cc1ccc(CSc2nnc(NC(=O)c3ccc4ncsc4c3)s2)cc1 | 9 | 1 | u | 44
CCC1C(=O)N=C(SCC(=O)Nc2nc3ccccc3s2)NC1=O (centres undefined) | -2 | 1 | 99* | -22
C/C(=N/NC(=O)c1ccncc1)c1ccccc1 | 6 | 0 | -9 | 77
Cc1nn(C2CCCCC2)c(N)c1-c1ccccc1 | 8 | 1 | 97* | -6
CCN(CC)c1ccc2cc(S(=O)(=O)c3ccc(C)cc3)c(=O)oc2c1 | -8 | 0 | 1 | 13
SMILES | PfM18AAP inh | HIF act | ALR H2O2 inh | Mot1-301 SUMO
NC(=O)c1c(NC(=O)c2ccc(F)cc2Cl)sc2c1CCC2 | 0 | 1 | 93* | -6
N/C(=N/O)c1ccccc1N1CCC(Cc2ccccc2)CC1 | -10 | 0 | 92* | 155
CN(C)c1ccc(CNc2ccccn2)cc1 | 4 | 2 | 98* | 10
O=C(CCN1CCOCC1)c1ccc(Cl)cc1 | -3 | -1 | 96* | 2
COc1cc(/C=N/n2c(C3CCCCC3)n[nH]c2=S)ccc1O | 21 | -10 | 98* | -24
Cc1ccc(NNC(=O)c2cc(C)on2)c(C)c1 | 16 | 0 | u | 4
